A number with no mark means an inactive call. Records with an inconclusive call do not appear. Active and inactive are the calls of the source. Unless noted, calls follow the shape of the dose curve; as a rule, active = well fitted curve in either direction with a large enough effect (not every such curve was filed as active); inconclusive = small, poorly fitted or top-dose-only effect, or another doubt; inactive = flat fitted curve, though single readings scatter. A value given as a limit tells only on which side of the number the result lay.

The nature of test [1]: AP1 Signaling Pathway (AID 357). Also: % is scaled to controls: 0 for no effect and ±100 for the full control effect. To be noted: ME-180 AP-1-bla reporter, EGF-induced, beta-lactamase ratio, 5 h; at 17.2 µM (top of the series) unless noted. The gist of the method: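 Cells are seeded overnight, exposed to compound titrations and an EC50 level of EGF for 5 hours at 37 °C, then loaded with CCF4 dye for 2.5 hours. Beta-lactamase activity under the AP-1 element is read as a blue/green ratio.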

The target in test [2] is Cytochrome P450 1A2 (Homo sapiens) (UniProt P05177). Description: p450-cyp1a2 (AID 410; calls by dose curve; also: potency is read from the fitted curve at half-maximal effect;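 as to activity change, negative = inhibition: -100% = full effect of reference inhibitor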). The gist of the method: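 O-Demethylation of luciferin 6' methyl ether by human CYP1A2 is monitored as luciferase luminescence. Substrate sits at Km (100uM); enzyme is 20nM. Values are scaled to 57 uM furafylline as maximal inhibition.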
Chain of Cytochrome P450 1A2 (Homo sapiens) (P05177 whole entry, looked up): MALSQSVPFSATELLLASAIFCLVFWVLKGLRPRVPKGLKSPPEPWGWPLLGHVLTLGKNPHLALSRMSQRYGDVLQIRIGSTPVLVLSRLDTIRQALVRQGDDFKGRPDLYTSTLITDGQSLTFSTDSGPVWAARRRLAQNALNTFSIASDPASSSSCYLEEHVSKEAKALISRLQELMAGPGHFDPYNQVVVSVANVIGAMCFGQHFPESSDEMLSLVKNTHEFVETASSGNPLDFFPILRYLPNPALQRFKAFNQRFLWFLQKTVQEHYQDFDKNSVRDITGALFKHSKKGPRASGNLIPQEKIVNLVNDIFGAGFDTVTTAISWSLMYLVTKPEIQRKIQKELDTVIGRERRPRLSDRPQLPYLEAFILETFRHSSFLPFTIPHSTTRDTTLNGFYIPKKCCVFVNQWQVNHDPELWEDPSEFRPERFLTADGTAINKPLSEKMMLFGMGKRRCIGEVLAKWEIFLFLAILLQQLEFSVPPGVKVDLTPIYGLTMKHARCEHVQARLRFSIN
The target in test [3] is Glucocorticoid receptor (Homo sapiens) (UniProt P04150). The test is described as follows: GR-GFP Redistribution (AID 450;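 active = compounds whose dose series gives a full or clear partial fitted curve of increased nuclear translocation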; also: potency is read from the fitted curve at half-maximal effect).
Chain of Glucocorticoid receptor (Homo sapiens) (P04150 whole entry, looked up, the tested form may be a part): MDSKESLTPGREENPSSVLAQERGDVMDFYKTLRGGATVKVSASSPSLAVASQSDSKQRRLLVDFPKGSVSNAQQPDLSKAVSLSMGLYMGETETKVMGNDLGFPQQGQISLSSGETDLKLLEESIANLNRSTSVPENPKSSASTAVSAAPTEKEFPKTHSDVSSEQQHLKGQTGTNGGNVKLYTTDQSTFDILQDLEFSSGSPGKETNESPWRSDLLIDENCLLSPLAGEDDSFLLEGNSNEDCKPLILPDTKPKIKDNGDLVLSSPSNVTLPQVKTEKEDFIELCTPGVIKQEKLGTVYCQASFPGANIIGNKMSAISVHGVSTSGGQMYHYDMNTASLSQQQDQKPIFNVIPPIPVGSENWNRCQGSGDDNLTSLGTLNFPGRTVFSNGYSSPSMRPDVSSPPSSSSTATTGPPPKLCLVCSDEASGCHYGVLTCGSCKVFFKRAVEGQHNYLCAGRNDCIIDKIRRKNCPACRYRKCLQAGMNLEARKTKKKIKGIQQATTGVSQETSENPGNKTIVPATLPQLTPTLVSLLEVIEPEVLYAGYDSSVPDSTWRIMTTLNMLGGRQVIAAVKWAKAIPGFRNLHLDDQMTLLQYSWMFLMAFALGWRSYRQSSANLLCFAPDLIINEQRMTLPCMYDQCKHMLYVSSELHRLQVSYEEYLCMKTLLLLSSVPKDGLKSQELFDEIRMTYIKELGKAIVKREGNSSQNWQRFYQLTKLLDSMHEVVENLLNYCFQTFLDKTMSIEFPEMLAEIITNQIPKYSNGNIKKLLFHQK
The target is the same in test [4]. Description: GR-EFC Redistribution (AID 451; calls by dose curve; also: potency is read from the fitted curve at half-maximal effect). The settings on record: CHO-K1 GR-EFC translocation, beta-gal luminescence, 2 h. The gist of the method: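 CHO-K1 cells expressing nuclear EA and GR-ED fragments of b-gal; compounds titrated up to 46 uM final, 2 h at 37 C. GR nuclear translocation read as complemented b-gal luminescence after 1 h RT detection.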
Test [5] concerns the target Cytochrome P450 3A4 (Homo sapiens) (UniProt P08684). The test is described as follows: qHTS Assay for Activators of Cytochrome P450 3A4 (AID 885; active = well fitted curve in the direction sought with a large enough effect; an effect the other way counts as inactive or inconclusive; also: nearly all actives have a fitted effect of over 65% in size). The gist of the method: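 Human CYP3A4 dealkylates Luciferin-PPXE to luciferin, which luciferase detection converts to light. Substrate was at its KM (25uM), buffer 200mM KPO4, reaction 60 min at RT.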
A general note: Quantitative high-throughput screening tests each substance at several concentrations.

Test [6] concerns the target Cytochrome P450 2D6 (Homo sapiens) (UniProt P10635). The test is described as follows: qHTS Assay for Inhibitors and Substrates of Cytochrome P450 2D6 (AID 891; active = well fitted curve in the direction sought with a large enough effect; an effect the other way counts as inactive or inconclusive;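 also: luciferin methyl ether substrate demethylated by CYP2D6 with NADPH regeneration; % is scaled to controls: 0 for no effect and ±100 for the full control effect; nearly all actives have a fitted effect of over 60% in size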). The gist of the method: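 Luminescent read-out of luciferin formed by 5 nM human CYP2D6 demethylating 30 uM Luciferin-ME EGE (Km level) over 60 min at room temperature after NADPH regeneration addition. Data normalized to full inhibition by 1.43 uM quinidine.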

Test [7] concerns the target Ubiquitin carboxyl-terminal hydrolase 1 (Homo sapiens) (UniProt O94782). The test is described as follows: Inhibitors of USP1/UAF1: Pilot qHTS (AID 504865; active = well fitted curve in the direction sought with a large enough effect; an effect the other way counts as inactive or inconclusive; also: potency is read from the fitted curve at half-maximal effect; nearly all actives have a fitted effect of over 35% in size). The gist of the method:
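USP1/UAF1 complex at 1 nM preincubated 15 min at room temperature with compound, then Ub-Rho substrate added at 150 nM final. Fluorescence (480/540 nm) read kinetically in 50 mM HEPES pH 7.8, 0.5 mM EDTA, 1 mM TCEP, 0.1 mg/ml BSA, 0.01% Tween-20.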

The nature of test [8]: Stat Signaling Pathway (AID 446).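 Also: ME-180 cervical cancer cells given 40 pM IL-6 alongside compound; SIE-controlled beta-lactamase reporter measured as 460/530 nm FRET emission ratio; % is scaled to controls: 0 for no effect and ±100 for the full control effect.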 To be noted: ME-180 SIE beta-lactamase reporter, IL-6 stimulated, 5 h; at 17.2 µM (top of the series) unless noted. The gist of the method:
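Normalization used AC90 stimulation (300 pM IL-6) and AC90 inhibition (125 nM pan-JAK inhibitor at 40 pM IL-6). The underlying signal is SIE-driven beta-lactamase in ME-180 cells after 5 h IL-6 exposure with compound.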

Test [9] addresses Mitogen-activated protein kinase 10 (Mus musculus) (UniProt Q61831). The test is described as follows: JNK3 AlphaScreen Assay (AID 530).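 Also: kinase came from lysate of stimulated human HepG2 cells; signal reports phosphorylation of biotinylated GST-cJun 1-79 at Ser73 with 10 µM ATP; % is scaled to controls: 0 for no effect and ±100 for the full control effect.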 The gist of the method:
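Activity was read by AlphaScreen after JNK3-containing HepG2 lysate (cytokine pre-activated) phosphorylated biotinylated GST-cJun with 10 uM ATP at room temperature. Phospho-Ser73 cJun antibody with Protein-A acceptor beads provided detection.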
A general note: Bead proximity is the source of the signal in Alpha formats.

Test [10] deals with 3',5'-cyclic-AMP phosphodiesterase 4B (Homo sapiens) (UniProt Q07343). The test is described as follows: qHTS Assay for Inhibitors of PDE-IV (AID 607; active = well fitted activation curve with a large enough effect in the main read-out, with a control signal flat, not every such curve was filed as active; also: % of control where 0% means no effect). The gist of the method:
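HEK293 ACTOne cells with CNG channel (1000/well), endogenous PDE4; membrane potential dye, compounds up to 22.9 uM final. Fluorescence Ex 535/Em 590; RO 20-1724 (100 uM final) as reference.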

Test [11] deals with Guanine nucleotide-binding protein G(i) subunit alpha-1 (Homo sapiens) (UniProt P63096). Description: qHTS Assay for Inhibitors of RGS12 GoLoco Motif Activity (Green Fluorophore) (AID 879; active = well fitted curve in the direction sought with a large enough effect; an effect the other way counts as inactive or inconclusive;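 also: 0% = labeled peptide with Gαi1 and full inhibition = labeled peptide alone without protein; negative values mean loss of peptide binding seen as reduced polarization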). The gist of the method: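 A drop in FITC polarization marked displacement of the FITC-tagged RGS12 GoLoco peptide (10 nM) from Gαi1 (50 nM). Compounds were incubated 10 min at room temperature in Tris pH 7.5 buffer containing 150 mM NaCl, 0.1 mM GDP and 0.05% NP40; unlabeled peptide titration served as control.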

Test [12] in a line: qHTS Assay for Identification of Small Molecule Agonists for Thrombopoietin (TPO) Signaling Pathway (AID 917; active = well fitted curve in the direction sought with a large enough effect; an effect the other way counts as inactive or inconclusive; also: % is scaled to controls: 0 for no effect and ±100 for the full control effect). The gist of the method:
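Stimulation at the TPO EC50 (26 pM final) was used to detect activators. Ba/F3 mouse cells bearing human TPO receptor and a luciferase reporter under the Glycoprotein IIb promoter were exposed to compounds for 24 hrs at 37 C.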

Test [13] concerns the target Muscarinic acetylcholine receptor M1 (Rattus norvegicus) (UniProt P08482). Description: qHTS Assay for Antagonists of Acetylcholine Muscarinic M1 Receptor: Measurement of IP-One Response (AID 944; active = well fitted curve in the direction sought with a large enough effect; an effect the other way counts as inactive or inconclusive; also: nearly all actives have a fitted effect of over 75% in size). The gist of the method:
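Antagonist mode with rat M1 receptor transfected into CHO cells. Compound is added first for 10 min, carbachol at its EC80 follows for 30 min, and lysis reagents then allow TR-FRET detection of accumulated IP1.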

For test [14], the target named is Pyruvate kinase (Leishmania mexicana) (UniProt Q27686). Description: qHTS Validation Assay for Inhibitors of Leishmania Mexicana Pyruvate Kinase (AID 945; active = well fitted curve in the direction sought with a large enough effect; an effect the other way counts as inactive or inconclusive;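 also: 0% = DMSO only neutral control wells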). The gist of the method: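 LmPYK E451W 0.2 nM; 0.5 mM PEP, 0.1 mM ADP, 7 mM MgCl2, 50 mM KCl, imidazole pH 7.2, 0.01% Tween 20, 0.05% BSA; 1 h RT; PKLight luminescence; DMSO-normalized.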
Chain of Pyruvate kinase (Leishmania mexicana) (Q27686 2-499 E452W): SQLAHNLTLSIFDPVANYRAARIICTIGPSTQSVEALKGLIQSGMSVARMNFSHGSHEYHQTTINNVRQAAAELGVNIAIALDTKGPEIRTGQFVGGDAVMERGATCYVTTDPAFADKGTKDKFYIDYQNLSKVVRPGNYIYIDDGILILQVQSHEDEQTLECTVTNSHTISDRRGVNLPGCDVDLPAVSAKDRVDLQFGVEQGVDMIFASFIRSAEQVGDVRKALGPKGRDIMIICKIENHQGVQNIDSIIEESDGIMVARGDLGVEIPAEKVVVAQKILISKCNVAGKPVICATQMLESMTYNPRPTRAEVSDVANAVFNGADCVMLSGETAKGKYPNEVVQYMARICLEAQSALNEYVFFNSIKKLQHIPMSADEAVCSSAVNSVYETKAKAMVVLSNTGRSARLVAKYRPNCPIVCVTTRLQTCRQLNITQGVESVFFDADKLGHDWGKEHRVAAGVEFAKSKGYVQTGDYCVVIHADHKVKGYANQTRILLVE
For test [15], the target named is Pyruvate kinase PKM (Homo sapiens) (UniProt P14618). Description: qHTS Assay for Activators of Human Muscle Pyruvate Kinase (AID 954; active = well fitted curve in the direction sought with a large enough effect, not every such curve was filed as active;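 also: 0% = uninhibited enzyme and -100% = no enzyme or full thiadiazolimine inhibition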). The gist of the method:
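Compound pinned into substrate mix (0.5 mM PEP, 0.1 mM ADP), then 0.1 nM PKM2 added; 1 h, RT. Stop/detection luciferase reagent added, luminescence read. Normalized to no-inhibition and no-enzyme or reference-inhibitor controls.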

Test [16] addresses Alpha-galactosidase A (Homo sapiens) (UniProt P06280). Description: Counterscreen for Glucocerebrosidase Inhibitors: qHTS Assay for Human alpha-Galactosidase at pH 4.5 (AID 992; active = well fitted curve in the direction sought with a large enough effect; an effect the other way counts as inactive or inconclusive; also: 0% is about no effect). The gist of the method: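 Steps: enzyme (2 nM final), then compound across 0.7 nM to 77 uM, then 80 uM fluorogenic galactopyranoside substrate; incubate 20 min at room temperature; quench at pH 10; measure fluorescence at 365/440 nm.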

The target of test [17] is alpha-glucosidase (Oryza sativa, rice) (UniProt Q653V4). The test is described as follows: Counterscreen for Glucocerebrosidase Inhibitors: qHTS Assay for Rice alpha-Glucosidase at pH 5.0 (AID 997; active = well fitted curve in the direction sought with a large enough effect; an effect the other way counts as inactive or inconclusive;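 also: 0% = full activity with enzyme and -100% = basal without enzyme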). The gist of the method: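 Endpoint fluorogenic assay at pH 5.0: compounds (0.7 nM to 77 uM) titrated against 4 nM rice enzyme and 400 uM 4-MU-alpha-glucoside for 20 min at room temperature; NaOH/glycine stop, read ex 365/em 440 nm, Hill-fitted AC50.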
On the technique in general: The purpose of a counterscreen is to sort out artefacts and off-target activity.

Test [18] is described as follows: qHTS Assay for Identification of Small Molecule Agonists for Hypoxia Response Element Signaling Pathway (AID 914; active = well fitted activation curve with a large enough effect in the signal ratio, with a control signal flat, not every such curve was filed as active; the % refers to the signal ratio; also: % of control where 0% means no effect). The settings on record: ME-180 HRE-bla reporter, beta-lactamase ratio, CoCl2, 17 h; activation: hits give high values. The gist of the method: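 ME-180 cells carrying an HRE-driven beta-lactamase reporter were treated with compounds in a titration series plus an EC50 level of CoCl2 for 17 h at 37 degrees Celsius; CCF4 readout as the 460nm/530nm ratio gave AC50 values.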

Test [19] in a line: NFAT Signaling Pathway (AID 444). To be noted: Jurkat NFAT-bla M1, carbachol, beta-lactamase ratio, 5 h; at 17.2 µM (top of the series) unless noted. The gist of the method:
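Jurkat cells with NFAT-driven β-lactamase reporter and co-expressed M1 receptor, stimulated with carbachol (final 1 uM, ~EC50), compound titration, 5 h at 37 °C. CCF4 loaded 1 h at RT; 460/530 nm ratio gave %activity and AC50.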

Test [20] in a line: Confirmation and Secondary Assay for Modulators of Hemoglobin Beta Chain Splicing at IVS2 705 locus (AID 930; active = well fitted curve in the direction sought with a large enough effect; an effect the other way counts as inactive or inconclusive;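 also: HeLa cells stably expressing the EGFP-705 splicing reporter; % of control where 0% means no effect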). The gist of the method:
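HeLa cells stably carrying EGFP interrupted by mutant beta-globin IVS2-705 intron (CMV-driven) were seeded at 500 cells/well, treated next day with compound for 2 days at 37C; corrected splicing restores EGFP, read as total peak GFP intensity per well.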

Test [21] deals with Cytochrome P450 2C9 (Homo sapiens) (UniProt P11712). The test is described as follows: qHTS Assay for Inhibitors and Substrates of Cytochrome P450 2C9 (AID 883; active = well fitted curve in the direction sought with a large enough effect; an effect the other way counts as inactive or inconclusive; also: % is scaled to controls: 0 for no effect and ±100 for the full control effect; nearly all actives have a fitted effect of over 60% in size). The gist of the method:
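Human CYP2C9 (10nM) with Luciferin-H at 100uM (its KM) in 25mM KPO4; compound preincubated 10 min at 37C, then NADPH regeneration for 60 min at 37C. Luciferin read by luminescence after detection reagent; normalized to 57uM sulphaphenazole as full inhibition.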

In test [22] the target is Cytochrome P450 2C19 (Homo sapiens) (UniProt P33261). Description: qHTS Assay for Inhibitors and Substrates of Cytochrome P450 2C19 (AID 899; active = well fitted curve in the direction sought with a large enough effect; an effect the other way counts as inactive or inconclusive; also: % is scaled to controls: 0 for no effect and ±100 for the full control effect; nearly all actives have a fitted effect of over 60% in size). The gist of the method:
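5 nM human CYP2C19 with 10uM Luciferin-H EGE (at KM) in 50mM KPO4, compound preincubated 10 min at 37C, then NADPH regeneration for 60 min at 37C. Luciferin read by luminescence after detection reagent; normalized to 57uM ketoconazole as full inhibition.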

Chain of 3',5'-cyclic-AMP phosphodiesterase 4B (Homo sapiens) (Q07343 whole entry, looked up): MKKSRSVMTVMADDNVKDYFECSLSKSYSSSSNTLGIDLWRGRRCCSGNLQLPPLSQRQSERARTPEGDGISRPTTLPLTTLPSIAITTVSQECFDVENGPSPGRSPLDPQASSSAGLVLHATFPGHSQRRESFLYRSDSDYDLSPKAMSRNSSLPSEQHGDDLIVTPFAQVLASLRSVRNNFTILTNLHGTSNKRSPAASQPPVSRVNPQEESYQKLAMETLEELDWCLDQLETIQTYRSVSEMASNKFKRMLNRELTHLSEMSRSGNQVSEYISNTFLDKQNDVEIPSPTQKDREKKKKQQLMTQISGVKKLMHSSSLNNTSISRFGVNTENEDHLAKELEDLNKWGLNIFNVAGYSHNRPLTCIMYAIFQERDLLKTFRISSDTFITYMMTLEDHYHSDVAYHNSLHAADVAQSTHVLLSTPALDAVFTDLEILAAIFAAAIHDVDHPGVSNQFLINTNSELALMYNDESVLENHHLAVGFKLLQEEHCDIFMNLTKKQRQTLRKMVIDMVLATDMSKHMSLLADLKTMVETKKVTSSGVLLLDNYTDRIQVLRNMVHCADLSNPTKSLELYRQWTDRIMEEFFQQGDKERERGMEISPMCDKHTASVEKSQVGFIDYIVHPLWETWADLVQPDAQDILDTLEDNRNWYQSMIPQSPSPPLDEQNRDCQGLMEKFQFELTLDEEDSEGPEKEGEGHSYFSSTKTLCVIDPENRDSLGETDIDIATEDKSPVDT
Chain of Cytochrome P450 2D6 (Homo sapiens) (P10635 whole entry, looked up): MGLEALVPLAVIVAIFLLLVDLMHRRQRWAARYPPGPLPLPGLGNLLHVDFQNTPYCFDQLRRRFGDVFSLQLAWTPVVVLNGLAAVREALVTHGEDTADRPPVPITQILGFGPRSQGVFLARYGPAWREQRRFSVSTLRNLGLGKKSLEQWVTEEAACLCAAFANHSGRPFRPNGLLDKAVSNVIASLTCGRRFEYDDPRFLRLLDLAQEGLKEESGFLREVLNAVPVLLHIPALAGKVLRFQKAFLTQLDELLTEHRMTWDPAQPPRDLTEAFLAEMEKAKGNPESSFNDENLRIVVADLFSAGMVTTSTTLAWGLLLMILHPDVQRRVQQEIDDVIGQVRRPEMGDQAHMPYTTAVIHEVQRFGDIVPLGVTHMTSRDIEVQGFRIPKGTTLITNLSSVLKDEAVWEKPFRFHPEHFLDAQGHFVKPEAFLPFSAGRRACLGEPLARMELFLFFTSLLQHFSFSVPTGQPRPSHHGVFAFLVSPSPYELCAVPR
Chain of Cytochrome P450 3A4 (Homo sapiens) (P08684 whole entry, looked up): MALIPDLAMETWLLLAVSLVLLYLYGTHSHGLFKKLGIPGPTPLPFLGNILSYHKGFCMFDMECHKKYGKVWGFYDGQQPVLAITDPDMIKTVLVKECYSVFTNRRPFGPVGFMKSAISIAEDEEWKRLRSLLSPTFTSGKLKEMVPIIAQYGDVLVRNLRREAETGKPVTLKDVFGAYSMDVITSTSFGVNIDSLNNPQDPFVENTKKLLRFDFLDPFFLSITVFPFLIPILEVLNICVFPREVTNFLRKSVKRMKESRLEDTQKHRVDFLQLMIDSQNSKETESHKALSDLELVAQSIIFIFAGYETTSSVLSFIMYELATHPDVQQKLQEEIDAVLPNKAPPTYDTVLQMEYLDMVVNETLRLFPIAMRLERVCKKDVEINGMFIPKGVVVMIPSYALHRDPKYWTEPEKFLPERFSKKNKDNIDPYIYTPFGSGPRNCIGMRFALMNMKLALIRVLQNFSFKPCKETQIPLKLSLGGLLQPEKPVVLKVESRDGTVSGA
Chain of Muscarinic acetylcholine receptor M1 (Rattus norvegicus) (P08482 whole entry, looked up): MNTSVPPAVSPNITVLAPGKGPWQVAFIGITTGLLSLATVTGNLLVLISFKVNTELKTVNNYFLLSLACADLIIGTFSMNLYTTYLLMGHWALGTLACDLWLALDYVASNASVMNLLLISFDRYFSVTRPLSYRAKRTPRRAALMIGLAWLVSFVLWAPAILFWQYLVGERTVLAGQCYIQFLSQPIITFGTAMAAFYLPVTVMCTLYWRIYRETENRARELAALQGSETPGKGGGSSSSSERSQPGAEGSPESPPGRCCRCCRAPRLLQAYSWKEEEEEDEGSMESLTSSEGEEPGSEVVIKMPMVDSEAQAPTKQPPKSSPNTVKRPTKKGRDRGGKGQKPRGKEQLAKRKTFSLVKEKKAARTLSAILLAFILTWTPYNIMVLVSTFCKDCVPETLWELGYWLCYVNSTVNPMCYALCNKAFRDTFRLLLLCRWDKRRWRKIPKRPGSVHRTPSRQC
Chain of Alpha-galactosidase A (Homo sapiens) (P06280 whole entry, looked up): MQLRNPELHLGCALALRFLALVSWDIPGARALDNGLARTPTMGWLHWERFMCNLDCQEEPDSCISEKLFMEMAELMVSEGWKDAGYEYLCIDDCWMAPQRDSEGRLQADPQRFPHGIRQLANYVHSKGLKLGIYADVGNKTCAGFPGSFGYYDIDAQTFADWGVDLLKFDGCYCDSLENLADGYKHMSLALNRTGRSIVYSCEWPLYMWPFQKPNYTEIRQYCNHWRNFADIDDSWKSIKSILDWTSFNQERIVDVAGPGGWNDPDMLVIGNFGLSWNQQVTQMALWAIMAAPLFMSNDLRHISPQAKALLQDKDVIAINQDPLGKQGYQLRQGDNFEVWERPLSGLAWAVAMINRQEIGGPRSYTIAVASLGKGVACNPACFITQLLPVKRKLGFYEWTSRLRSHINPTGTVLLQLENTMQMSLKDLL
Chain of Cytochrome P450 2C19 (Homo sapiens) (P33261 whole entry, looked up): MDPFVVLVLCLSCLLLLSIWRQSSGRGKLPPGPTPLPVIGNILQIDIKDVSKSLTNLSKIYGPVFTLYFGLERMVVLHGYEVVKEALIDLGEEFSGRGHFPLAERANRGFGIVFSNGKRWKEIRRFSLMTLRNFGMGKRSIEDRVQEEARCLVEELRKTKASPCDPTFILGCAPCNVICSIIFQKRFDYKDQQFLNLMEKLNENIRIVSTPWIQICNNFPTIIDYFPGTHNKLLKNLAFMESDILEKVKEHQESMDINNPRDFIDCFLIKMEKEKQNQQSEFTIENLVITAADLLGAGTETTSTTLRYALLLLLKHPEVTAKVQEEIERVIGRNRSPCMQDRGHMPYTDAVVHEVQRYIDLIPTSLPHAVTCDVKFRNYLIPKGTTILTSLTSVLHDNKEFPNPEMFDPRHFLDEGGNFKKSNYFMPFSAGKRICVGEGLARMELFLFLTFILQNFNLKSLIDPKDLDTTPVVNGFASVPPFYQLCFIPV

Turning to `COc1cccc2c1C(=O)c1c(O)c3c(c(O)c1C2=O)C[C@](O)(C(C)=O)C[C@H]3O[C@@H]1C[C@H](N)[C@H](O)[C@H](C)O1`, the activity change, negative = inhibition in test [1] is -116% (active). In addition, the Potency result in test [2], in [5] and in [6] was “inactive” in each case. Also, the values for the Potency in [3], in test [4] and in [7] were above 20.6 µM, above 20.6 µM and 31.6 µM (active), respectively.
Regarding `CCCCCCCCCCCCCCCCCCNC(=O)OC[C@@H](COP(=O)([O-])OCC[n+]1ccsc1)OC`, the activity change, negative = inhibition in test [1] is 1.14% [at 38 µM]. Besides, the Potency entry in test [2], in test [9], in test [10], in test [12], in [13] and in test [14] was “inactive” throughout. Further, the activity, negative = inhibition in test [8] is -15% [at 38 µM]. The Potency in test [3] and in [4] was above 46 µM each time. Further, the outcome in [11], in [15], in test [16] and in test [17] was inactive.
As for `CC(=O)O[C@]12CC[N@+]3(C)CCCC[C@@H]3[C-]1Nc1ccccc12`, the figures for the activity change, negative = inhibition in test [1], in [2] and in test [9] were 2.61% [at 7.69 µM], -11% [at 11.4 µM] and 4.94% [at 11.4 µM], respectively. Further, the activity, negative = inhibition in [8] is 1.87% [at 7.69 µM]. In addition, the Potency is above 46 µM in test [3] and above 9.22 µM in [4]. Moreover, in [10], the Potency entry is “inactive”. Besides, the activation in test [18] is 4.44%.
As to `C=CCOC(=O)C1=C(C)NC(SCC(=O)N(CC)CC)=C(C#N)C1c1ccco1` (stereo not drawn), the activity change, negative = inhibition in [1] is -27.3%; in test [19], 6.04%. In addition, the activity, negative = inhibition in [8] was -6.01%. The Potency in [3] was above 20.6 µM.
`COCCNc1nc(-c2ccc(N(C)C)cc2)nc2ccccc12`: the activity change, negative = inhibition in test [1] is 26.5% [at 7.69 µM]. Moreover, the figures for the Potency in [2], in test [3] and in test [4] were 0.631 µM (active), above 46 µM and above 46 µM, respectively. In test [8], the activity, negative = inhibition was 4.49% [at 7.69 µM]. Moreover, the Potency result in [9], in [10], in [5] and in test [20] was “inactive” each time.
Take `CN1C(=O)C2(c3ccccc31)C1CCCC=C1C(C#N)=C(N)C2(C#N)C#N` (stereo not drawn): the results for the activity change, negative = inhibition in test [1] and in test [19] were -21.4% and -15.5%, respectively. In addition, the activity, negative = inhibition in test [8] was -7.56%.
Take `Cc1cc(C)c(S(=O)(=O)O)c(C)n1`: the activity change, negative = inhibition in test [1] is 6.1%; in test [19] it was -2.21%. For the same molecule, the activity, negative = inhibition in test [8] was 6.56%. Further, the Potency in [3] is above 20.6 µM.
For the molecule `OC[C@@H]1O[C@@H](n2cnc3c(NCCc4ccccc4)ncnc32)[C@@H](O)[C@H]1O`, the activity change, negative = inhibition in test [1] was -4.22% [at 38 µM]. Further, the Potency entry in test [2], in [9], in test [10], in test [21], in test [6] and in test [22] was “inactive” throughout. Also, the activity, negative = inhibition in test [8] was 0.109% [at 38 µM]. Further, the Potency in test [3] is above 46 µM.

(Values after PubChem BioAssay (NCATS).)
